Values joined by “and” are separate entries in the source; they are usually repeats but may differ in a detail not shown here. Equal entries are not always repeated. Records with an inconclusive call do not appear. Active and inactive are the calls of the source. Unless noted, the call rests on the fitted dose curve; in most records, active means well fitted curve in either direction with a large enough effect (not every such curve was filed as active); inconclusive means small, poorly fitted or top-dose-only effect, or another doubt; inactive means flat fitted curve, though single readings scatter.
Assays:
[1] = Stat Signaling Pathway (AID 446); details: ME-180 (cervical carcinoma) SIE beta-lactamase reporter, IL-6 stimulated, 5 h;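 further: ME-180 cervical cancer cells given 40 pM IL-6 alongside compound; SIE-controlled beta-lactamase reporter measured as 460/530 nm FRET emission ratio; on the % scale 0 is the no-effect control and ±100 the full control effect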
Summary of the method: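 IL-6/STAT signaling read in ME-180 cells via an SIE beta-lactamase reporter. Stimulus was 40 pM IL-6 (its AC50) for 5 hrs, so both activation and inhibition register.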

[2] = molecular target: Mitogen-activated protein kinase 10 (Mus musculus) (UniProt Q61831); assay: JNK3 AlphaScreen Assay (AID 530); details: JNK3 lysate, c-Jun phosphorylation; series mostly up to 57.1 µM;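 further: kinase came from lysate of stimulated human HepG2 cells; signal reports phosphorylation of biotinylated GST-cJun 1-79 at Ser73 with 10 µM ATP; on the % scale 0 is the no-effect control and ±100 the full control effect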
Summary of the method: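 Room-temperature AlphaScreen kinase assay; pre-activated HepG2 lysate as JNK3 source, biotin-GST-cJun(1-79) substrate, 10 uM ATP, compound 15 min preincubation.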

[3] = molecular target: 3',5'-cyclic-AMP phosphodiesterase 4B (Homo sapiens) (UniProt Q07343); assay: qHTS Assay for Inhibitors of PDE-IV (AID 607; active means well fitted activation curve with a large enough effect in the main read-out, with a control signal flat, not every such curve was filed as active; further: % of control where 0% means no effect); details: HEK293 ACTOne CNG channel cells, membrane potential fluorescence; series mostly up to 22.9 µM
Summary of the method: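 Live HEK293 cells with a modified cyclic nucleotide-gated (CNG) channel report intracellular cAMP via membrane-potential dye fluorescence (ex 535/em 590 nm). Endogenous PDE-IV was targeted. Compounds were tested at up to 22.9 uM final; RO 20-1724 100 uM served as control.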

[4] = molecular target: Glucocorticoid receptor (Homo sapiens) (UniProt P04150); assay: GR-GFP Redistribution (AID 450;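 active means compounds whose dose series gives a full or clear partial fitted curve of increased nuclear translocation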; further: potency means the concentration at half of the fitted maximal effect); details: U2OS GR-GFP nuclear translocation, laser cytometry, 2 h
[5] = molecular target: Glucocorticoid receptor (Homo sapiens) (UniProt P04150); assay: GR-EFC Redistribution (AID 451; calls by dose curve; further: potency means the concentration at half of the fitted maximal effect); details: CHO-K1 GR-EFC translocation, beta-gal luminescence, 2 h
Summary of the method: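 Translocation of GR-ED fusion to nuclear EA restores b-gal, read by luminescence after 1 h room-temperature detection. Engineered CHO-K1 biosensor cells, 1,000/well, exposed 2 h at 37 C to titrations up to 46 uM final.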

[6] = Cell Viability - N2a (AID 540; active means well fitted curve in the direction sought with a large enough effect; an effect the other way counts as inactive or inconclusive;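 further: plate controls were DMSO alone for no effect and tamoxifen control for full effect; nearly all actives have a fitted effect of over 45% in size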); details: N2a mouse neuroblastoma cell viability; activity change, negative = cytotoxicity: at 92.2 µM (top of the series)
Summary of the method: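 First, 1500 N2a cells per well incubate 5 hr at 37 °C; next, compounds are added and incubated 40 hr at 37 °C; finally CellTiter-Glo is added and luminescence read after 20 min, with AC50 derived by Hill modeling.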

[7] = Cell Viability - NIH 3T3 (AID 541; active means well fitted curve in the direction sought with a large enough effect; an effect the other way counts as inactive or inconclusive;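 further: plate controls were DMSO alone for no effect and tamoxifen positive control for full effect; nearly all actives have a fitted effect of over 25% in size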); details: NIH 3T3 cell viability, qHTS; at 92.2 µM (top of the series)
Summary of the method: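 AC50 values reflect concentration-dependent loss of intracellular ATP in NIH 3T3 cells after 40 hr treatment in complete culture medium, quantified by luciferase-based luminescence.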

[8] = Cell Viability - HUV-EC-C (AID 542; active means well fitted curve in the direction sought with a large enough effect; an effect the other way counts as inactive or inconclusive; further: on the % scale 0 is the no-effect control and ±100 the full control effect; nearly all actives have a fitted effect of over 35% in size); details: HUV-EC-C endothelial cell viability, qHTS; series mostly up to 92.2 µM
Summary of the method: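 Decrease in cellular ATP, quantified by luciferase luminescence, reflects toxicity in normal human vascular endothelial HUV-EC-C cells given compound for 40 hr in complete culture medium. Values are AC50s from concentration-response curves.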

[9] = Cell Viability - H-4-II-E (AID 543; active means well fitted curve in the direction sought with a large enough effect; an effect the other way counts as inactive or inconclusive; further: on the % scale 0 is the no-effect control and ±100 the full control effect; nearly all actives have a fitted effect of over 35% in size); details: H-4-II-E rat hepatoma viability; series mostly up to 92.2 µM
Summary of the method: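 Here, cytotoxicity is measured in the rat hepatoma line H-4-II-E as loss of intracellular ATP after 40 hr compound treatment, detected by luciferase luminescence.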

[10] = Cell Viability - SH-SY5Y (AID 544; active means well fitted curve in the direction sought with a large enough effect; an effect the other way counts as inactive or inconclusive; further: nearly all actives have a fitted effect of over 55% in size); details: SH-SY5Y neuroblastoma cell viability; viability change, negative = cytotoxic: at 92.2 µM (top of the series)
Summary of the method: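 Cytotoxicity is scored as a concentration-dependent fall in intracellular ATP in human SH-SY5Y cells treated 40 hr in complete culture medium. Potency is expressed as AC50 from a Hill equation fit.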

[11] = Cell Viability - Renal Proximal Tubule (AID 545; active means well fitted curve in the direction sought with a large enough effect; an effect the other way counts as inactive or inconclusive; further: nearly all actives have a fitted effect of over 40% in size); details: renal proximal tubule cells viability, primary cells of rat origin; activity change, negative = cytotoxicity: at 91.7 µM (top of the series)
Summary of the method: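 Rat renal proximal tubule primary cells, 1000/well, exposed to compounds for 40 hr at 37 °C in complete medium; cellular ATP read by CellTiter-Glo luminescence. AC50 from concentration-response fitted with standard Hill equation.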

[12] = Cell Viability - Mesenchymal (AID 546; active means well fitted curve in the direction sought with a large enough effect; an effect the other way counts as inactive or inconclusive;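 further: cells exposed to compound for 40 hours before reading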); details: mesenchymal cells viability, qHTS; activity change, negative = cytotoxicity: at 91.7 µM (top of the series)
Summary of the method: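 AC50 values reflect the drop in intracellular ATP in a human kidney mesenchymal line derived from normal glomeruli. Treatment lasts 40 hr at 37 °C in complete medium, and the signal comes from CellTiter-Glo luminescence.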

[13] = Cellular Toxicity (caspase-3) HepG2 (AID 654; active means well fitted curve in the direction sought with a large enough effect; an effect the other way counts as inactive or inconclusive;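 further: cells exposed to compound for 16 hours before reading; 0% = DMSO alone and 100% = caspase signal from 100 µM tamoxifen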); details: HepG2 caspase-3 activation, luminescence; series mostly up to 92.2 µM
Summary of the method: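 qHTS, HepG2, 1500 cells/well, complete medium; cpd 16 h 37 °C; Caspase-Glo 3/7, 20 min RT; lum. Norm: DMSO vs 100 uM tamoxifen; AC50 Hill fit.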

[14] = Cellular Toxicity (caspase-3) Jurkat (AID 655; active means well fitted curve in the direction sought with a large enough effect; an effect the other way counts as inactive or inconclusive;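 further: cells exposed to compound for 16 h at 37 °C before reading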); details: Jurkat caspase-3 activation, luminescence, DMSO = 0%, tamoxifen = 100%; at 92.2 µM (top of the series)
Summary of the method: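 Jurkat cells (5000/well) in complete medium exposed 16 h at 37 C; caspase-3/7 activity read by Caspase-Glo luminescence after 20 min at room temperature. Normalized to DMSO and 100 uM tamoxifen; AC50 from Hill fits.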

[15] = Cellular Toxicity (caspase-3) HUV-EC-C (AID 656; active means well fitted curve in the direction sought with a large enough effect; an effect the other way counts as inactive or inconclusive); details: HUV-EC-C cells, caspase-3 activation (apoptosis); series mostly up to 92.2 µM
Summary of the method: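 HUV-EC-C cells (1000/well) in complete medium, compound-treated 16 h at 37 °C; caspase-3/7 activity read by Caspase-Glo 3/7 luminescence. Normalized to DMSO (basal) and 100 uM tamoxifen (100%); AC50 from Hill-equation concentration-response fits.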

[16] = Cellular Toxicity (caspase-3) SHSY5Y (AID 657; active means well fitted curve in the direction sought with a large enough effect; an effect the other way counts as inactive or inconclusive); details: SH-SY5Y caspase-3 activation, DMSO zero, 10 µM staurosporine = 100%; series mostly up to 91.7 µM
Summary of the method: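 SH-SY5Y human neuroblastoma cells, 1500/well, exposed to compound for 16 hours at 37 °C in complete medium. Caspase-3/7 activity read by Caspase-Glo luminescence after 1 hr at room temperature, normalized to DMSO and 10 uM staurosporine; AC50 from Hill fit.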

[17] = Cellular Toxicity (caspase-3) BJ (AID 658; active means well fitted curve in the direction sought with a large enough effect; an effect the other way counts as inactive or inconclusive;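 further: 0% = DMSO basal and 100% = 10 µM staurosporine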); details: BJ fibroblasts, luminescence, normalized: DMSO 0%, staurosporine 100%; series mostly up to 91.7 µM
Summary of the method: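 Readout: Caspase-Glo 3/7 luminescence increase in BJ cells after 16 hr treatment at 37 °C. Staurosporine and tamoxifen served as positive controls; AC50 values came from Hill modelling of data normalized to DMSO and 10 uM staurosporine.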

[18] = Cellular Toxicity (caspase-3) MRC-5 (AID 659; active means well fitted curve in the direction sought with a large enough effect; an effect the other way counts as inactive or inconclusive;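 further: 0% = DMSO basal and 100% = 10 µM staurosporine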); details: MRC-5 cells, luminescence; Potency: caspase-3 activation; series mostly up to 91.7 µM
Summary of the method: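 Concentration-dependent caspase 3/7 activation is measured in human normal lung fibroblasts (MRC-5) following 16-hour treatment. AC50 values come from standard Hill-equation modeling of luminescence normalized to DMSO and 10 uM staurosporine.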

[19] = Cellular Toxicity (caspase-3) SK-N-SH (AID 661; active means well fitted curve in the direction sought with a large enough effect; an effect the other way counts as inactive or inconclusive;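 further: 0% = DMSO basal and 100% = 10 µM staurosporine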); details: SK-N-SH caspase-3 activation, qHTS; series mostly up to 91.7 µM
Summary of the method: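 Caspase 3/7 activation is measured as a luminescence increase from aminoluciferin released by substrate cleavage in SK-N-SH cells after 16 hr compound treatment; values are AC50 from concentration-response curves.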

[20] = Cellular Toxicity (caspase-3) H-4-II-E (AID 663; active means well fitted curve in the direction sought with a large enough effect; an effect the other way counts as inactive or inconclusive;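 further: cells exposed to compound for 16 hr before readout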); details: H-4-II-E rat hepatoma, scaled: DMSO 0%, 100 µM tamoxifen 100%; at 92.2 µM (top of the series)
Summary of the method: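 Apoptosis induction is scored as increased luminescence from caspase 3/7 substrate cleavage in rat hepatoma H-4-II-E cells exposed to compound for 16 hr. Activity is scaled between DMSO and 100 uM tamoxifen.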

Sequence of 3',5'-cyclic-AMP phosphodiesterase 4B (Homo sapiens) (Q07343 whole entry, looked up): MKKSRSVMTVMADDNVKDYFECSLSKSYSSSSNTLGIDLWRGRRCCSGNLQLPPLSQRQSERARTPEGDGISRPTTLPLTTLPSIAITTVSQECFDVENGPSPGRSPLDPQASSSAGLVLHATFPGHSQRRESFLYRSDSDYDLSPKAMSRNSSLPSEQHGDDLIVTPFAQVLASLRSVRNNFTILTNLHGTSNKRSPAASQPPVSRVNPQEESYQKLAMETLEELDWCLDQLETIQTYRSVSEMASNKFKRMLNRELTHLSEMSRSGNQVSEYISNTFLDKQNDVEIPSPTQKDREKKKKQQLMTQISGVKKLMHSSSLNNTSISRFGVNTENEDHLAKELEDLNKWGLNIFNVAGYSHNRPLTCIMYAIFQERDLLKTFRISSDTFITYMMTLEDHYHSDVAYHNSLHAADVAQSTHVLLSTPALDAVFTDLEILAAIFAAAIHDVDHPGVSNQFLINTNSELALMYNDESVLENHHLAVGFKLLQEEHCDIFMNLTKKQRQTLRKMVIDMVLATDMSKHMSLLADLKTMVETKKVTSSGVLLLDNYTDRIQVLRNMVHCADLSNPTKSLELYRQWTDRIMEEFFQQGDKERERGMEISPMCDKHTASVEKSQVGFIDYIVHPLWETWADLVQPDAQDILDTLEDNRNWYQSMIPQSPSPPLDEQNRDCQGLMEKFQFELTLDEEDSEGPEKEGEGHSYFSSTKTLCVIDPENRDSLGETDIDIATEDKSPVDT
Sequence of Glucocorticoid receptor (Homo sapiens) (P04150 whole entry, looked up, the tested form may be a part): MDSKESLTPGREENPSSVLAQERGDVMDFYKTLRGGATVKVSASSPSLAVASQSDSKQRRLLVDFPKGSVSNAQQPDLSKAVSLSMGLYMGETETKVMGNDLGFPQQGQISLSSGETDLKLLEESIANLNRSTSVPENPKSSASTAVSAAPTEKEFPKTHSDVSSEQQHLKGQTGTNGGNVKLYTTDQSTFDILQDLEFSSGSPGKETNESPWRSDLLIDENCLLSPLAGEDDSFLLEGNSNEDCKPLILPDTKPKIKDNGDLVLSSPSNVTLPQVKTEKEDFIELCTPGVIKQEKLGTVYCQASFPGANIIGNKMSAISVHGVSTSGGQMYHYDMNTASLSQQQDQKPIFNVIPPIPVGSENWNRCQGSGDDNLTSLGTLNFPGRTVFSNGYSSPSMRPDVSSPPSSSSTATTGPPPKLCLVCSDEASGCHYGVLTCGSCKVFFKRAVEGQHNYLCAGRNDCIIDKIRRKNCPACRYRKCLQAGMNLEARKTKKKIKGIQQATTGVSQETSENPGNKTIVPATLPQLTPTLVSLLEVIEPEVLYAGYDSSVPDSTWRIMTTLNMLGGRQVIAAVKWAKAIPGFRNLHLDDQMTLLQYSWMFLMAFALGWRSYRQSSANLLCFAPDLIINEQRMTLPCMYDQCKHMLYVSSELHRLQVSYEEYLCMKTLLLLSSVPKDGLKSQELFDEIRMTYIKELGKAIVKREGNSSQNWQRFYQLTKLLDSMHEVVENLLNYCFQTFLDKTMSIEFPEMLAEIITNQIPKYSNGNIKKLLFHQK

CCN(CC)CCOC(=O)c1ccc(N)cc1
inactive: activity, negative = inhibition ([1]; at 17.2 µM (top of the series)) 13% | activity, negative = inhibition ([1]; at 38 µM (top of the series)) -13.6% | outcome [2] | outcome [3]

COc1ccccc1N1CCN(CCCNc2cc(=O)n(C)c(=O)n2C)CC1
inactive: activity, negative = inhibition ([1]; at 17.2 µM (top of the series)) -0.455% | activity, negative = inhibition ([1]; at 38 µM (top of the series)) 1.93% | outcome [2] | outcome [3]

O=C1NCC2(CCN(CCc3ccccc3)CC2)O1
inactive: activity, negative = inhibition ([1]; at 17.2 µM (top of the series)) 8.61% | activity, negative = inhibition ([1]; at 38 µM (top of the series)) 4.62% | Potency [4] > 46 µM and > 20.6 µM | Potency [5] > 46 µM and > 20.6 µM | outcome [2] | outcome [3]

NC(N)=Nc1nc(CSCC/C(N)=N/S(N)(=O)=O)cs1
inactive: activity, negative = inhibition ([1]; at 17.2 µM (top of the series)) 12% and 11.5% | activity, negative = inhibition ([1]; at 38 µM (top of the series)) 1.63% | Potency [4] > 46 µM and > 20.6 µM | Potency [5] > 46 µM and > 20.6 µM | outcome [2] | outcome [3]

CC[C@]1(O)C[C@@H]2CN(CCc3c([nH]c4ccccc34)[C@@](C(=O)OC)(c3cc4c(cc3OC)N(C)[C@H]3[C@@](O)(C(=O)OC)[C@H](OC(C)=O)[C@]5(CC)C=CCN6CC[C@]43[C@@H]65)C2)C1
inactive: activity, negative = inhibition ([1]; at 17.2 µM (top of the series)) -9.58% | Potency [4] > 20.6 µM

CCCNC(=O)NS(=O)(=O)c1ccc(Cl)cc1
inactive: activity, negative = inhibition ([1]; at 17.2 µM (top of the series)) -8.89% and -0.985% | activity, negative = inhibition ([1]; at 38 µM (top of the series)) -1.14% | Potency [4] > 46 µM and > 20.6 µM | Potency [5] > 46 µM and > 20.6 µM | outcome [2] | Potency [6] | activity change, negative = cytotoxicity [7] 4.29% | Potency [8] | Potency [9] | Potency [10] | Potency [11] | Potency [12] | outcome [3] | Potency [13] | caspase-3 activation [14] -0.0991% | Potency [15] | outcome [16] | outcome [17] | Potency [18] | Potency [19] | caspase-3 activation [20] -0.479%

CC(=O)N[C@@H](CS)C(=O)O
inactive: activity, negative = inhibition ([1]; at 17.2 µM (top of the series)) 3.22% | Potency [4] > 20.6 µM

COCCCCC(=NOCCN)c1ccc(C(F)(F)F)cc1
inactive: activity, negative = inhibition ([1]; at 17.2 µM (top of the series)) -3.51% | activity, negative = inhibition ([1]; at 38 µM (top of the series)) -10.7% | Potency [4] > 46 µM and > 20.6 µM | Potency [5] > 46 µM and > 20.6 µM | outcome [3]

Clc1ccc(Cn2c(CN3CCCC3)nc3ccccc32)cc1
inactive: activity, negative = inhibition ([1]; at 17.2 µM (top of the series)) -8.1% and 3.26% | activity, negative = inhibition ([1]; at 38 µM (top of the series)) 0.465% | Potency [4] > 46 µM and > 20.6 µM | Potency [5] > 46 µM and > 20.6 µM | outcome [2] | outcome [3]

CCN(CC)CCNC(=O)c1ccc(N)cc1
inactive: activity, negative = inhibition ([1]; at 17.2 µM (top of the series)) 5.34% and 0.638% | activity, negative = inhibition ([1]; at 38 µM (top of the series)) 3.95% | outcome [2] | outcome [3]

CC(C)(C)c1ccc(C(O)CCCN2CCC(C(O)(c3ccccc3)c3ccccc3)CC2)cc1 (configuration not stated)
inactive: activity, negative = inhibition ([1]; at 17.2 µM (top of the series)) -1.77% | Potency [4] > 20.6 µM

— PubChem BioAssay (NCATS)
